Test results taken from ChEMBL document CHEMBL1157539, “Thousands of chemical starting points for antimalarial lead identification” (Nature, 2010).

What was measured:
Assay type in all cases: functional
[1] = test system: Plasmodium falciparum; assay: GSK_TCMDC: Inhibition of Plasmodium falciparum 3D7 in whole red blood cells, using parasite LDH activity as an index of growth. Test compounds present at 2uM
[2] = test system: Plasmodium falciparum; assay: GSK_TCMDC: Inhibition of Plasmodium falciparum Dd2 in whole red blood cells, using parasite LDH activity as an index of growth. Test compounds present at 2uM
[3] = test system: HepG2; assay: GSK_TCMDC: Percent inhibition of human HepG2 cell line. Test compounds present at 10uM.

Compound | Inhibition [1] | Inhibition [2] | Inhibition [3]
CN1CCN(CCc2ccc3nc(-c4csc(Cc5cc(Cl)ccc5OCc5ccccc5)n4)[nH]c3c2)CC1 | 100% | 97% | 30%
CC(C)Cn1cc(C2CCN(CCN3CCC(CNC(=O)c4ccc(NC(=O)c5ccc(Cl)cc5)cc4)CC3)CC2)c2ccccc21 | 100% | 99% | 28%
O=C(/C=C/c1ccc(Cl)c(Cl)c1)NCCCCCN1CCCC(CNS(=O)(=O)c2cccc(C(F)(F)F)c2)C1 (configuration not stated) | 92% | 0% | 73%
O=C(Nc1cccc([N+](=O)[O-])c1)Nc1ccc(Cl)c(C(F)(F)F)c1 | 96% | 87% | 15%
Cc1[nH]c(C)c(-c2ccc(OCc3cc(C(F)(F)F)cc(C(F)(F)F)c3)nc2)c(=O)c1Cl | 98% | 96% | 19%
OCc1ccc(-c2cncc(Nc3cccc(Cl)c3)c2)cc1 | 95% | 100% | 4%
CCc1c(CCNCCCCCCNCCc2ccc(OC)c(OC)c2CC)ccc(OC)c1OC.Cl | 100% | 1% | 58%
CC(C)Oc1ccccc1-c1csc(C(=O)NCC2CCN(Cc3ccc(C(C)(C)C)cc3)C2)c1.O=C(O)C(F)(F)F (configuration not stated) | 90% | 45% | 59%
CC(C)(Oc1ccc(Cl)cc1)C(=O)NCCC1CCN(CCCCCNC(=O)/C=C/c2ccc(Cl)c(Cl)c2)CC1 | 87% | 37% | 73%
CCC(NCc1ccc(-c2cncc(C(=O)NCC(C)C)c2)cc1)c1ccccc1.O=C(O)C(F)(F)F (configuration not stated) | 86% | 8% | 14%
FC(F)(F)c1ccc2[nH]c(-c3ccc(-c4cccc(CNCCN5CCNCC5)c4)s3)nc2c1.O=C(O)C(F)(F)F | 91% | 39% | 22%
Cl.Nc1ccc(Nc2ccnc3ccc(C(F)(F)F)cc23)cc1O | 98% | 59% | 1%
FC(F)(F)c1cccc(Nc2nc(-n3ccnc3)nc(-n3ccnc3)n2)c1 | 97% | 9% | 5%
Cl.Nc1nc(N)c2c(ccc3nn(Cc4cccnc4)cc32)n1 | 96% | 0% | 41%
CC(Cc1ccc(OCCCCOc2ccccc2)cc1)NCCc1ccc(Oc2ccccc2)cc1 (configuration not stated) | 89% | 95% | 99%
CN(C)CCN(Cc1ccccc1-c1ccc(CNCCc2ccccc2)cc1)C(=O)c1ccccc1.O=C(O)C(F)(F)F | 95% | 97% | 81%
CCN(CCCN1CCCCC1)c1cc(C)nc(Nc2ccc(Cl)cc2C)n1.O=C(O)C(F)(F)F | 95% | 46% | 44%
CCCC(CNCc1cccc(SC(F)(F)F)c1)CNc1cc(=O)c2ccccc2[nH]1 (configuration not stated) | 100% | 87% | 5%
CN1CC[C@@H](Oc2cc(Nc3nc(-c4ccc(C#N)cc4)cs3)ccc2Cl)C1.Cl | 99% | 24% | 12%
Cc1cccc(N2C(N)=NC(N)=NC2(C)C)c1C.Cl | 90% | 0% | 0%
Cc1nc(-c2cccc3c(NC(=O)Nc4ccc5nccc(N6CCN(C)CC6)c5c4)cccc23)no1.Cl | 100% | 84% | 0%
CCCC/C=C(\Cl)c1ccc(O)c2c1C[C@H]1C[C@H]3[C@H](N(C)C)C(O)=C(C(N)=O)C(=O)[C@@]3(O)C(O)=C1C2=O.Cl | 90% | 98% | 16%
Cc1onc(-c2c(F)cccc2Cl)c1C(=O)Nc1ccccc1I | 99% | 52% | 0%
CN1CCC(C(=O)N(Cc2ccc(-c3ccc(CNCCc4ccc(S(C)(=O)=O)cc4)cn3)cc2)C2CCN(Cc3ccccc3)CC2)CC1.O=C(O)C(F)(F)F | 100% | 95% | 11%
CNCCNCc1ccc(-c2cccc(-c3nc4cc(C(F)(F)F)ccc4[nH]3)c2)cc1.O=C(O)C(F)(F)F | 98% | 77% | 27%
COc1ccc2ncc(F)c([C@H](O)CN3CCC(NCc4ccc5c(c4)NC(=O)CS5)CC3)c2c1.Cl | 100% | 98% | 7%
NC1CCCN(Cc2ccc(-c3ccc(-c4nc5ccccc5[nH]4)s3)cc2)C1.O=C(O)C(F)(F)F (configuration not stated) | 100% | 99% | 40%
Cc1cc(O)c(CN(C)Cc2ccc(N(C)C)cc2)cc1C(C)C | 100% | 98% | 3%
CC(=O)Nc1ccc(COc2ccc(Nc3ccnc4cc(-c5ccccn5)ccc34)cc2)cc1.Cl | 99% | 94% | 99%
